Screen size: about 320,000 compounds; about 1,300 (0.41%) were called active. Not shown: some 3% with an inconclusive outcome. How the calls were made is not given here. Not all results are given here. Measured potencies and affinities stand elsewhere.

The assay can be described thus: growth inhibition of non-replicating M. tuberculosis (AID 488890).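 Further: plate controls were DMSO cells for no effect and high antibiotic wells for full effect.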 The note with it: Mycobacterium tuberculosis non-replicating, at 25 µM, stronger effect = higher value.
Take `COc1cc(OC)cc(C(=O)N[C@H](C(=O)OCC(N)=O)C(C)C)c1`: the inhibition is -12.8%.

Consider `CCNC(=O)N(C)C[C@H]1N[C@@](C)(C(=O)OC)[C@H]2C(=O)N(C)C(=O)[C@@H]12`, for which the inhibition stood at 2.38%.

Regarding `CNC(=S)NNc1nc(N2CCOCC2)nc(N2CCOCC2)n1`, the inhibition is -5%.

Turning to `Cc1cccc(C(=O)N/N=C2\CS(=O)(=O)N(C)c3ccsc32)c1`, the inhibition turned out to be 56.1%.

As to `CCCC(=O)N/N=C1\CS(=O)(=O)N(C)c2ccsc21`, the inhibition was 1.81%.

In the case of `Cc1ccc(NC(=O)C2=C(O)c3sccc3N(C)S2(=O)=O)cc1`, the inhibition worked out at 18.9%.

With `CN1c2ccsc2/C(=N/NC(=O)c2c(F)cccc2F)CS1(=O)=O`, the inhibition was -25.7%.

Take `Cc1ccccc1NC(=O)C1C2C=CC(C3CC23)C1C(=O)O` (stereo unspecified): the inhibition was -10.4%.

Turning to `Cc1ccc(NC(=O)c2ccc3snnc3c2)cc1C`, the inhibition was -6.47%.

As to `O=C(CCN1CCN(C/C=C/c2ccccc2)CC1)Nc1ccccc1F`, the inhibition was -1.04%.

`COc1ccc2[nH]c(=O)c(C(=O)O)cc2c1`: the inhibition was -0.72%.

Take `O=C(N/N=C/c1ccccn1)c1ccc([N+](=O)[O-])cc1Cl`: the inhibition was found to be 74.4%.

For `O=C(N/N=C/c1ccc2nccnc2c1)c1cccc([N+](=O)[O-])c1`, the inhibition is -21.3%.

On to `O=C(N/N=C/c1ccccn1)c1ccc(NC(=O)c2cccc([N+](=O)[O-])c2)cc1`, for which the inhibition amounted to 7.23%.

With `O=C(N/N=C/c1ccccn1)c1ccncc1`, the inhibition turned out to be 75.3%.

In the case of `CCCCC(CCC(=O)Nc1ccn(-c2ccccc2)n1)C(=O)O` (stereo unspecified), the inhibition is -15.5%.

As to `Cc1nnc(C)n1N`, the inhibition is -10.3%.

As for `COc1ccc(NC(=O)CN2CCN(C(=O)C3CCCO3)CC2)c(OC)c1` (stereo unspecified), the inhibition is -13.5%.

As to `O=C(NC1CCCc2ccccc21)c1ccc(Cl)nc1` (stereo unspecified), the inhibition turned out to be 72.1%.

Turning to `O=C(NC1CCOc2ccccc21)c1ccccn1` (stereo unspecified), the inhibition is 75.5%.

As to `COc1ccc2ccccc2c1/C=N/Nc1ccc(Cl)c(C(=O)O)c1`, the inhibition was -12.5%.

Take `O=C(O)c1cc(N/N=C/c2c(O)ccc3ccccc23)ccc1Cl`: the inhibition is 0.25%.

Turning to `CC(C)(C)OCC1CO1` (stereo unspecified), the inhibition is -2.36%.

With `Cc1ccccc1SCC(=O)Nc1ccc(N2CCOCC2)cc1`, the inhibition was 0.16%.

As for `COc1ccccc1Nc1nn2c(=O)c3ccc(C(=O)N4CCC(C)CC4)cc3nc2s1`, the inhibition amounted to 33.4%.

`COc1nc(OC)nc(Oc2ccc(Cl)cc2[N+](=O)[O-])n1`: the inhibition was found to be 2.78%.

In the case of `COc1ccc(OCCNc2cc(Cl)ccc2[N+](=O)[O-])cc1`, the inhibition is -1.86%.

Turning to `CCc1ccccc1OCCCN1CCCC1`, the inhibition is 4.44%.

For the molecule `Cc1cc(-n2cnnn2)ccc1C(C)C`, the inhibition was found to be 9.21%.

Regarding `Nc1cccn2c(-c3ccc(Cl)c(Cl)c3)cnc12`, the inhibition was found to be 54.7%.

On to `Cn1c(-c2ccc(Cl)cc2)cnc1N`, for which the inhibition is 52.6%.

Turning to `COc1ccc(C(C)=O)cc1CSc1nc(C)cc(C)n1`, the inhibition stood at 6.97%.

For the molecule `O=C(O)C(Br)CBr` (stereo unspecified), the inhibition is 20.6%.

As for `Cc1c(Cl)cccc1NC(=O)Cn1cccc1`, the inhibition was determined as 4.11%.

Turning to `CCCNC(=O)Cn1sc2nc(C)cc(C)c2c1=O`, the inhibition was determined as 2.63%.

With `Cc1cc(C)c2c(=O)n(CC(=O)N3CCC(N4CCCCC4)CC3)sc2n1`, the inhibition was -11.9%.

For the molecule `Cc1cccc(N2CCN(C(=O)Cn3nc(C)n4cccc4c3=O)CC2C)c1` (stereo unspecified), the inhibition is -17.1%.

For `Cc1c(Cl)cccc1NC(=O)Cn1cc(C(F)(F)F)cc(Cl)c1=O`, the inhibition came out at 3.98%.

Turning to `Cc1cc(C)c2c(=O)n(CC(=O)NC3CCCC3)sc2n1`, the inhibition was 6.3%.

Take `COCCCn1nnnc1SCC(=O)N1c2ccccc2CC1C` (stereo unspecified): the inhibition came out at 0.95%.

With `CC(=O)Nc1ccc2c(c1)C(=O)N(C1CCCCC1)C2=O`, the inhibition was -7.24%.

For the molecule `CCOc1ccc(OCCC(=O)OCC(=O)N2CCN(S(=O)(=O)c3ccc(Cl)cc3)CC2)cc1`, the inhibition was 40.6%.

In the case of `Cc1ccc(NC(=O)C(C)SCc2nc3sc(C)c(C)c3c(=O)[nH]2)nc1` (stereo unspecified), the inhibition was -7.05%.

Take `C[C@H](NC(=O)[C@@H]1Cc2ccccc2CN1C(=O)OC(C)(C)C)C(=O)NCC1CCCO1` (stereo partly specified): the inhibition stood at 6.8%.

On to `O=C(O)c1ccc(NCc2nc3ccccc3n2CCOc2ccccc2Cl)cc1`, for which the inhibition worked out at 30.7%.

For `Nc1nc2ccccc2n1CCOc1ccc(F)cc1`, the inhibition was determined as 11%.

For `CC(=O)Nc1nc2ccccc2n1CCN(C)C`, the inhibition was 14.6%.

For `Nc1nc2ccccc2n1CCOc1ccc(Cl)cc1`, the inhibition was 79%.

Regarding `O=C(CCc1nnc(CCCCc2ccccc2)o1)NCCC1CCCCO1` (stereo unspecified), the inhibition came to 15.1%.

Regarding `CCCNC(=O)N1CCN(S(=O)(=O)c2ccc3c(c2)OCCO3)CC1`, the inhibition was 1.44%.

For `CCCNC(=O)NC(=O)CN1CCCC1c1ccc2c(c1)OCCO2` (stereo unspecified), the inhibition is -16.2%.

As for `CCOC(=O)c1c(CC(C)C)csc1/N=C/C1C(=O)CC(C)(C)CC1=O`, the inhibition was -10.2%.

`OCC1(Cc2ccc(F)cc2)CCCN(CCCC(F)(F)F)C1` (stereo unspecified): the inhibition is -19.8%.

Regarding `Cc1ccc(S(=O)(=O)N2[C@@H](c3ccc4c(c3)OCO4)C(C(=O)O)=C[C@H]2C(C)(C)C)cc1`, the inhibition was 41.7%.

On to `CC1Cc2ccccc2N1C(=O)COC(=O)c1cc(Br)ccc1O` (stereo unspecified), for which the inhibition came out at 62.7%.

As for `O=C(CCC(=O)c1cccs1)c1cccs1`, the inhibition worked out at 68.8%.

As to `O=C(CCC(=O)N1CCN(c2ccccn2)CC1)c1cccs1`, the inhibition was -4.25%.

Consider `Cc1ccc(NC(=O)N2CCCCCC2)c(C)c1`, for which the inhibition was -16.7%.

Take `Cc1cccc(-c2c3c(=O)n(C)c(=O)n(C)c3cn2-c2ccc(O)cc2)c1`: the inhibition was -12.8%.

Regarding `CC(C)NC(=O)c1cc(-n2cnnc2)ccc1Cl`, the inhibition was found to be 2.78%.

Consider `CCOC(=O)C1=C(c2ccccc2)NC(=O)NC1c1ccc(OCC#N)c(OC)c1` (stereo unspecified), for which the inhibition is -4.72%.

As for `COC(=O)c1ccc(CNC(=O)c2ccc(COc3ccccc3)cc2)cc1`, the inhibition was 10.8%.

Take `CCOC(=O)C1=C(c2ccccc2)NC(=O)NC1c1ccc(OC)c(OC)c1` (stereo unspecified): the inhibition was found to be 2.41%.

Take `CCOC(=O)C1=C(c2ccccc2)Nc2ncnn2C1c1ccc(C(=O)O)cc1` (stereo unspecified): the inhibition stood at 1.92%.

Consider `Cc1cc(C(=O)Nc2cc(C)on2)on1`, for which the inhibition is 6.65%.

Regarding `C=C[C@]1(C)C=C2CC[C@H]3[C@@](C)(CCC[C@@]3(C)C(=O)O)[C@@H]2CC1`, the inhibition was determined as 43.7%.

As for `C=C/C(C)=C/CC1C(=C)CCC2C(C)(C(=O)O)CCCC12C` (stereo unspecified), the inhibition is 0.01%.

Take `O=C(O)C1CCN(S(=O)(=O)c2ccc(N3CCOCC3)c([N+](=O)[O-])c2)CC1`: the inhibition was -8.22%.

Regarding `Cc1ccc(N(C(=O)CNC(=O)c2ccco2)C(C(=O)NCC2CCCO2)c2ccccc2)cc1C` (stereo unspecified), the inhibition was found to be 16%.

In the case of `CCNC(=O)C(C)Sc1ccc(Cl)cc1` (stereo unspecified), the inhibition came to 25.6%.

In the case of `COc1ccc(-c2nnn(CC(=O)NC(=O)NC3CCCCC3)n2)cc1OC`, the inhibition amounted to 2.95%.

In the case of `COc1ccc(-c2nnn(CC(=O)N(C3CCCCC3)C(C)C(=O)NC3CCCC3)n2)cc1OC` (stereo unspecified), the inhibition is 34.8%.

On to `CC(C)CCn1c(=O)c(C(=O)Nc2ccccc2S(N)(=O)=O)c(O)c2ccccc21`, for which the inhibition worked out at 17.2%.

With `CCCCCn1c(=O)c(C(=O)Nc2cccc(C)n2)c(O)c2ccccc21`, the inhibition is -21.5%.

On to `CCCCCn1c(=O)c(C(=O)Nc2ccccc2C)c(O)c2ccccc21`, for which the inhibition was -22.9%.

Take `CCOC(=O)Cc1csc(NC(=O)c2c(O)c3c(n(CC(C)C)c2=O)CCCC3)n1`: the inhibition worked out at 44.2%.

As usually defined, the inhibition is the relative decrease from the control value, in per cent.

The record behind these values is PubChem BioAssay AID488890 (Southern Research Specialized Biocontainment Screening …, 2010).
